This is an account of results in PubChem BioAssay (NCI).

Test systems include SK-MEL-2 melanoma; EKVX NSCLC; SN12C renal; UO-31 renal; TK-10 renal; ACHN renal; CAKI-1 renal; A498 renal; CCRF-CEM leukemia; MOLT-4 leukemia; SR leukemia; RPMI-8226 leukemia; OVCAR-8 ovarian; OVCAR-5 ovarian; OVCAR-4 ovarian; SK-OV-3 ovarian; IGROV1 ovarian; OVCAR-3 ovarian; NCI/ADR-RES ovarian; HS 578T breast.
Holding throughout (assay): NCI-60 one-dose screen, 48 h (100 = growth as untreated, 0 = no growth, -100 = all killed)
What all share (conditions): 10 µM unless noted

About 83,000 compounds went through this panel and 20% of them were active in at least one assay; those are over-represented in the sample as a whole.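 Percent growth is the endpoint: 0 to 100 indicates growth inhibition (40 means 60% inhibition), 0 means no net growth, and negative values indicate cell death.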 Unmarked numbers belong to inactive results. The source made the active and inactive calls. The calls were made as follows: active = growth percent below 10; inactive = the rest.

`c1n[nH]cc1-c1nc2ccc3[nH]ncc3c2c2c1CC1(CC2)COC1`: the growth was 18.3% with SK-MEL-2 melanoma; 78.6% in the test with EKVX NSCLC; 38.9% with SN12C renal; 95.7% with UO-31 renal; 49.2% in the test on TK-10 renal; 54.6% in the test with ACHN renal. Also, the growth is 12.3% with CAKI-1 renal; 38.6% in the test with A498 renal; 30.3% in the test on CCRF-CEM leukemia; 32.8% in the test on MOLT-4 leukemia; 5.21% (active) in the test on SR leukemia; 71.4% in the test with RPMI-8226 leukemia. For the same compound, the growth is 52% in the test with OVCAR-8 ovarian; 107% in the test with OVCAR-5 ovarian; 89.7% in the test on OVCAR-4 ovarian; 21.7% in the test on SK-OV-3 ovarian; 55.4% with IGROV1 ovarian; 43.8% in the test on OVCAR-3 ovarian. Moreover, in the test on NCI/ADR-RES ovarian, the growth was 108%.

Regarding `O=c1[nH]c2ccccc2cc1COc1ccc(Nc2nccc(-c3ccc(Cl)cc3)n2)cc1`, the growth was 99.6% in the test with SK-MEL-2 melanoma; 104% in the test on EKVX NSCLC; 100% with SN12C renal; 98.7% with UO-31 renal; 111% with TK-10 renal; 84.9% in the test with ACHN renal. In addition, the growth in the test on CAKI-1 renal was 87.5%; with A498 renal it was 118%; in the test with CCRF-CEM leukemia, 103%; in the test on MOLT-4 leukemia it was 102%; in the test on SR leukemia, 103%; with RPMI-8226 leukemia, 108%. In addition, the growth was 102% with OVCAR-8 ovarian; 106% with OVCAR-5 ovarian; 95.6% in the test on OVCAR-4 ovarian; 94.5% with SK-OV-3 ovarian; 102% in the test on IGROV1 ovarian; 138% with OVCAR-3 ovarian. Moreover, in the test on NCI/ADR-RES ovarian, the growth is 101%.

Take `O=C(COc1ccc(/C=C2/C(=O)Nc3ccc(Cl)cc32)cc1)Nc1ccc(Br)cc1`: the growth in the test with SK-MEL-2 melanoma is 16.3%; in the test with EKVX NSCLC, -27.8% (active); in the test with SN12C renal, -80.6% (active); in the test with UO-31 renal, -73.7% (active); with TK-10 renal, -65.4% (active); in the test on ACHN renal it was -82.9% (active). In addition, the growth was -73% (active) with CAKI-1 renal; -51% (active) in the test on A498 renal; -23.9% (active) in the test with CCRF-CEM leukemia; -46.5% (active) in the test with MOLT-4 leukemia; -35.7% (active) in the test with SR leukemia; 14% in the test with RPMI-8226 leukemia. In addition, the growth in the test on OVCAR-8 ovarian is -44.4% (active); in the test with OVCAR-5 ovarian it was 3.15% (active); with OVCAR-4 ovarian, -54% (active); with SK-OV-3 ovarian, -57.8% (active); in the test on OVCAR-3 ovarian, -64.8% (active); in the test on HS 578T breast, -14.2% (active). In addition, the growth with NCI/ADR-RES ovarian is -34% (active).

Regarding `O=C(N=Nc1c(O)[nH]c2ccc(Cl)cc12)c1ccc2nc(-c3ccc(Cl)cc3)[nH]c2c1`, the growth is 11.8% with SK-MEL-2 melanoma; 29.9% in the test on EKVX NSCLC; -10.4% (active) in the test on SN12C renal; 87.3% with UO-31 renal; 52.3% in the test on TK-10 renal; 73.4% in the test on ACHN renal. Moreover, the growth with CAKI-1 renal is 82.8%; in the test with A498 renal, 47.8%; in the test with CCRF-CEM leukemia, 3.93% (active); in the test with MOLT-4 leukemia it was 6.71% (active); with SR leukemia it was 10.6%; in the test on RPMI-8226 leukemia, 77.8%. In addition, the growth was -34.8% (active) in the test on OVCAR-8 ovarian; 36.2% with OVCAR-5 ovarian; -3.41% (active) with OVCAR-4 ovarian; 42% in the test on SK-OV-3 ovarian; -11.1% (active) with IGROV1 ovarian; -5.16% (active) with OVCAR-3 ovarian. For the same compound, the growth in the test on NCI/ADR-RES ovarian is 94.7%.

For the compound `COc1c(B(O)O)cccc1-c1nc2ccc3cn[nH]c3c2c2c1CCCC2`, the growth in the test on SK-MEL-2 melanoma was 108%; with EKVX NSCLC it was 49.3%; in the test on SN12C renal it was 50.6%; in the test on UO-31 renal, 23.6%; with TK-10 renal, 12%; with ACHN renal, 27.3%. Moreover, the growth was -11.3% (active) in the test with CAKI-1 renal; -2.36% (active) in the test on A498 renal; 39.6% with CCRF-CEM leukemia; 47.7% in the test on MOLT-4 leukemia; 71.8% in the test with SR leukemia; 45.8% in the test with RPMI-8226 leukemia. Moreover, the growth in the test on OVCAR-8 ovarian was 48.4%; in the test with OVCAR-5 ovarian, 76.1%; in the test on OVCAR-4 ovarian, 77.3%; in the test with SK-OV-3 ovarian it was 25.3%; in the test with IGROV1 ovarian, 57.9%; with OVCAR-3 ovarian, 57%. In addition, in the test with NCI/ADR-RES ovarian, the growth was 65.2%.

In the case of `C/C(=N/O)c1ccc(NC(=O)CSc2nnc(-c3ccc(-c4nc5ccc(Cl)cc5[nH]4)cc3)o2)cc1`, the growth was -26% (active) with SK-MEL-2 melanoma; 13.4% in the test on EKVX NSCLC; -33.9% (active) with SN12C renal; 104% in the test on UO-31 renal; 99.5% with TK-10 renal; 45.5% with ACHN renal. Further, the growth was 60.2% in the test with CAKI-1 renal; 160% in the test with A498 renal; 34.5% in the test on CCRF-CEM leukemia; 2.09% (active) in the test with MOLT-4 leukemia; 12.3% in the test with SR leukemia; 18.2% in the test on RPMI-8226 leukemia. The growth was -31.7% (active) with OVCAR-8 ovarian; 55.3% in the test with OVCAR-5 ovarian; 14.5% in the test with OVCAR-4 ovarian; 39.6% in the test with SK-OV-3 ovarian; 34.5% with IGROV1 ovarian; -5.29% (active) in the test with OVCAR-3 ovarian. In addition, the growth in the test with NCI/ADR-RES ovarian is 88.9%.

Turning to `CNc1nc2ccccc2n2c(-c3ccc(O)c(O)c3)cnc12`, the growth was 3.66% (active) in the test on SK-MEL-2 melanoma; 16.3% in the test with EKVX NSCLC; 4.03% (active) in the test on SN12C renal; 1.12% (active) in the test with UO-31 renal; 62.8% in the test with TK-10 renal; 6.64% (active) with ACHN renal. Further, the growth in the test on CAKI-1 renal is 3.52% (active); with A498 renal it was 92.4%; in the test on CCRF-CEM leukemia it was 14.9%; in the test on MOLT-4 leukemia, 11%; in the test on SR leukemia, 6.32% (active); in the test on RPMI-8226 leukemia it was 9.2% (active). The growth was 11.9% in the test on OVCAR-8 ovarian; 14.9% in the test on OVCAR-5 ovarian; 34.7% with OVCAR-4 ovarian; 16.5% with SK-OV-3 ovarian; 7.31% (active) with IGROV1 ovarian; -5.33% (active) in the test with OVCAR-3 ovarian. The growth in the test on NCI/ADR-RES ovarian was 6.86% (active).

Regarding `COc1ccc(N=Nc2c(N)nn3c(-c4cc5cc(Br)ccc5oc4=O)ccnc23)cc1`, the growth was 29.6% in the test with SK-MEL-2 melanoma; 34.8% in the test on EKVX NSCLC; 17.6% in the test with SN12C renal; 8.11% (active) in the test with UO-31 renal; 62% with TK-10 renal; -21.2% (active) in the test with ACHN renal. Moreover, the growth is 12% with CAKI-1 renal; 36.1% in the test on A498 renal; 96.2% with CCRF-CEM leukemia; 85.6% in the test with MOLT-4 leukemia; 28% in the test with SR leukemia; 48.5% with RPMI-8226 leukemia. Moreover, the growth in the test on OVCAR-8 ovarian was 19.5%; in the test on OVCAR-5 ovarian, 33.4%; in the test with OVCAR-4 ovarian, 32.2%; with SK-OV-3 ovarian it was 17.4%; in the test on IGROV1 ovarian, 6.35% (active); in the test on OVCAR-3 ovarian, 25.3%. Moreover, in the test on NCI/ADR-RES ovarian, the growth was 15.5%.
